Source: PubChem BioAssay
Shown are actives, neighbours in structure and some others; about 7.4% of the full set was active somewhere.
M1 antagonist – antagonists of rat M1 muscarinic receptor. 3.4% of 64,000 active. Muscarinic acetylcholine receptor M1 (Rattus norvegicus), P08482. AID 628, 2007. B-score at 10 µM. CHO-M1 cells, Fluo-4 calcium, ACh EC80 antagonist mode; stronger effect = lower value;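 active = calcium fluorescence response, raw or row-and-column corrected B-score, differing from the plate sample mean either way at a set confidence level, mostly lower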
D1 mod – D1 CRE-luciferase signal change, two-sided – cell-based, HEK293 D1, dopamine EC30, D1 allosteric modulator project, primary screen. D(1A) dopamine receptor (Homo sapiens), P21728. dopamine EC30 potentiation; actives deviate in either direction. B-score at 10 µM. 5.9% of 58,000 active. AID 641, 2007;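 active = luminescence count or its row- and column-corrected plate score outside the 99.7% band of the plate's sample wells, on either side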
Target sequence (P21728 whole entry, looked up): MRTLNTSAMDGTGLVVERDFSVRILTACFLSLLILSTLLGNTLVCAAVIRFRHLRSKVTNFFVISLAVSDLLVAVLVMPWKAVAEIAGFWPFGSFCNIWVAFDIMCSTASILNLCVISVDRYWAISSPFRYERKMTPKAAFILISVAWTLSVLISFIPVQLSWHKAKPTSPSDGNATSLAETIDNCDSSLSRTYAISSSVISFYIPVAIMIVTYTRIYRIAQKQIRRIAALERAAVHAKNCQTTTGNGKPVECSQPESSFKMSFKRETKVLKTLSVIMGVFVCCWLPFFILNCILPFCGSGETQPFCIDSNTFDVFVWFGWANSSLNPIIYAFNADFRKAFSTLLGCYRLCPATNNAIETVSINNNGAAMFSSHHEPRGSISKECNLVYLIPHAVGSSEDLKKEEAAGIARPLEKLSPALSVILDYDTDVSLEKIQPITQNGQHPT
M1 agonist – M1 muscarinic receptor agonists, primary screen, CHO-M1 cells, Fluo-4 calcium, agonist mode; Fluo-4 calcium fluorescence; stronger effect = higher value; B-score at 10 µM; 3% of 64,000 active; AID 626, 2007;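 active = fluorescence rise, raw or as B-score row- and column-corrected plate score, outside the 99.7% band of its plate's samples, either direction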
FXIIa inh mix – human factor XIIa inhibitors, primary screen, biochemical, pooled compound mixtures, fluorogenic substrate | Coagulation factor XII (Homo sapiens), P00748 | purified FXIIa | inhibition, % at 5 µM | 0.2% of 62,000 active | AID 684, 2007
FXIa inh mix – FXIa protease inhibitors in compound pools, primary screen, biochemical, 10-compound mixtures; purified FXIa, fluorogenic substrate, pooled mixtures; 0.19% of 62,000 active; inhibition, % at 5 µM; Coagulation factor XI (Homo sapiens), P03951;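 note: each value is inhibition by a whole ten-compound pool holding the compound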
DAT uptake mod – changed hDAT dopamine uptake under cocaine IC80, either direction, primary screen, cocaine antagonist project, cell-based, LLC-PK1 hDAT, [14C]-dopamine uptake, MLSMR; Sodium-dependent dopamine transporter (Homo sapiens), Q01959; LLC-PK1 hDAT cells, [14C]-dopamine uptake with cocaine IC80; actives deviate in either direction; B-score at 10 µM; 1.3% of 110,000 active;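 active = Z score or B-score, a plate-position-corrected score, falls beyond the plate's 99.7% confidence bounds, in either direction; inactive = both scores lie inside the 99.7% bounds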
D1 PAM confirm – D1 receptor positive allosteric modulators, retest, confirmation, cell-based, HEK293 D1, CRE-luciferase, duplicate; AID 642, 2007; shares compounds with D1 mod; 88% of 2,200 active; dopamine EC30 potentiation; stronger effect = higher value; luminescence at 10 µM;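 active = luminescence in either of two replicates above the same-plate mean plus 3 SD of the low-dose dopamine control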
D1 ag no DA – D1 receptor agonism without dopamine, confirmation, mechanism study for D1 allosteric modulator project, cell-based, HEK293 D1, CRE-luciferase, secondary assay 1; shares compounds with D1 mod; luminescence, no dopamine; stronger effect = higher value; luminescence at 10 µM; 0.8% of 1,900 active; AID 646, 2007; in the data active = luminescence above about 3900
Isoprot counter – isoproterenol response counter-screen activity for D1 modulators. shares compounds with D1 mod. HEK293 D1 CRE-luciferase, isoproterenol EC30 counter-screen. calls only at 10 µM. 63% of 2,200 active. AID 647;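 active = luminescence in either replicate above plate mean of wells with a partly effective reference agonist dose plus 3 SD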;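 note: isoproterenol raises cAMP through native beta-adrenoceptor Gs so signal bypasses D1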
A number is an active result; - = inactive; . = no result shown; + = active, no number. Cut-off read from the data, not from the text of the source, unless noted: active = inhibition above about 20% (passing the limit was not always enough); inactive = the rest.

SMILES	M1 antagonist	D1 mod	M1 agonist	FXIIa inh mix	FXIa inh mix	DAT uptake mod	D1 PAM confirm	D1 ag no DA	Isoprot counter
C=CCn1c(SCc2cccc(C#N)c2)nnc1-c1ccccc1O	-	-	-	-	-	-	.	.	.
N#Cc1c2n(c3c(=O)n(Cc4ccc(Cl)cc4)cnc13)CCCC2	-	2.6	-	-	-	-	10052	-	+
CCOC(=O)c1oc2ccccc2c1NC(=O)C1CCCCC1	-	9.5	-	-	-	-	15764	.	+
CCC1Oc2ccc(C)cc2N(CC(=O)NCCN2C(C)CCCC2C)C1=O (configuration not stated)	-	5	-	-	-	-	-	-	-
O=C(COc1ccccc1)NCCSCc1ccco1	-	-	-	-	-	-	.	.	.
CC1CCN(CCCNC(=O)C2CCN(S(=O)(=O)N3CCCCC3)CC2)CC1	-	-	-	-	-	-	.	.	.
C=CCOC(=O)C1=C(C)NC(=O)NC1c1cn(-c2ccccc2)nc1-c1cccs1 (configuration not stated)	-	-	-	-	-	-	.	.	.
CCOC(=O)N1CCN(C(=O)c2ccc3c(=O)n(CCc4ccccc4)c(=S)[nH]c3c2)CC1	-	-	-	-	-	-	.	.	.
CSc1nc(NCC(C)C)c2c3c(sc2n1)CN(C)CC3	.	.	.	.	.	-	.	.	.
CCCn1c(=NC(=O)c2ccco2)c(C(=O)OCC)cc2c(=O)n3ccccc3nc21	-	6.12	-	-	-	-	16752	-	-
CCn1c(SCc2nc(-c3ccc(OC)c(OC)c3)no2)nnc1-c1cccs1	-	5.3	-	-	-	-	11432	-	+
CCc1nc(N2CCCCC2)c2oc3ccccc3c2n1	-	6.3	-	-	-	-	6440	-	-
COc1cccc(/C(O)=C2/C(=O)C(=O)N(c3ccccn3)C2c2ccc(OC)c(OC)c2)c1 (configuration not stated)	.	.	.	.	.	-	.	.	.
COc1ccc(N(C(=O)c2ccco2)S(=O)(=O)c2cccs2)cc1	-	7.5	-	-	-	-	14396	-	+
CC(C)COc1cc(=O)[nH]c(SCC(C)C)n1	-	18	-	-	-	-	26448	-	+
O=C(NC1CCCC1)c1cccnc1N1CCCCCC1	-	-	-	-	-	-	.	.	.
c1ccc(-c2cnnc(SCc3cn4cccnc4n3)n2)cc1	-	8.5	-	-	-	-	14784	-	+
C=CCNc1nc(Nc2ccc(OC)cc2OC)nc(OCC)n1	-	3.8	-	-	-	-	10064	-	+
O=C(c1ccccc1)c1nc[nH]c1C(=O)Nc1ccccn1	-	4.6	-	-	-	-	9124	-	-
O=C(CCc1nc2ccccc2[nH]1)N1CCc2ccccc2C1	-	-	-	-	-	.	.	.	.
CCCc1cc(=O)[nH]c(SCC(=O)NCCCC(=O)OCC)n1	.	.	.	.	.	-	.	.	.
CCCn1c(=O)c(C(=O)NCc2ccncc2)c(O)c2ccccc21	-	5.2	-	-	-	-	6720	-	-
Cc1nc(SCC(=O)N2CCN(c3ccccc3)CC2)c2oc3ccccc3c2n1	-	-	-	-	-	-	.	.	.
CCOC(=O)c1c(C)c(C(=O)NCc2ccccc2OC)c(C)n1C	-	3.6	-	-	-	-	7232	-	-
Cc1cc(-c2ccccc2C(=O)O)on1	-	.	-	-	-	-	.	.	.
CCCNC(=O)C1CN(S(=O)(=O)c2ccccc2)CCN1S(=O)(=O)c1ccccc1 (configuration not stated)	-	-	-	-	-	-	.	.	.
O=C(O)c1[nH]c2ccc(Cl)cc2c1CC(=O)N1CCN(c2ccccc2)CC1	-	3.06	-	-	-	-	-	-	-
